Most compounds without a hit are left out; they make up all but 19% or so of the library.
KB-3-1 cytotox: kills parental KB-3-1 adenocarcinoma cells. KB-3-1 viability, CellTiter-Glo ATP luminescence, 72 h. Potency, µM (titrated, usually from 46.1 µM), usual class: cytotoxic. actives 1.4% (n = 400,000). AID 1347075; further: nearly all actives have a fitted effect of over 60% in size
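Screening of KB-3-1 cells (DMEM, 10% FBS, phenol-red free) ran from lowest to highest compound concentration; after 72 h at 37 °C viability was read luminescently and curves fitted.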
HT1080NT lethal: kills 2HG-producing HT-1080-NT fibrosarcoma cells; HT-1080-NT fibrosarcoma viability, CellTiter-Glo ATP luminescence, 48 h; Potency, µM (highest dose often 46.1 µM), for the others: top-dose activity, negative = less viability, most hits filed as cytotoxic; actives 1.6% (n = 360,000); AID 686970;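 further: NT is the 2HG producing partner of a matched IDH1 knockdown line; 0% = DMSO-treated cells and -100% = media-only wells without cells; nearly all actives have a fitted effect of over 55% in size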
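HT-1080-NT; 750 cells/well; 5% FBS RPMI; 48 h compound, 37 degrees C; CellTiter-Glo luminescence; curve fitting and curve-class assignment.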
KB-V1 cytotox: KB-V1 MDR subline cytotoxicity; actives 3.4% (n = 400,000); AID 1347076; KB-V1 MDR cells viability, CellTiter-Glo, 72 h; Potency, µM (titrated, usually from 46.1 µM), usual class: cytotoxic; further: nearly all actives have a fitted effect of over 60% in size
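Readout: CellTiter-Glo luminescence, 10 min after addition. Cells: KB-V1 MDR subline, 72 h at 37 degrees C with compound. Analysis: corrected, normalized data fitted to concentration-effect curves.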
TDP1 cell CPT: DT40-hTDP1 cell growth loss with CPT | chicken DT40 Tdp1-/-;hTDP1 cells + 20 nM CPT, ATP luminescence, 48 h | Potency, µM (series often up to 46.2 µM), without a hit: at the top dose activity change, negative = growth inhibition, hits mostly inhibitors | actives 12% (n = 420,000) | AID 686979; further: nearly all actives have a fitted effect of over 55% in size
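Cell growth measured by CellTiter-Glo luminescence after a minimum 48 h, 37 C compound exposure with 20 nM CPT in Tdp1-knockout DT40 cells stably expressing hTDP1, seeded 400/well; qHTS titration format.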
HT1080 IDH1KD tx: toxicity to HT-1080 IDH1 knockdown cells (counter line). actives 2% (n = 360,000). HT-1080 IDH1 knockdown viability, ATP luminescence, 48 h. AID 686971. Potency, µM (doses to about 46.1 µM), without a hit: at the top dose activity, negative = toxicity, actives largely listed as cytotoxic;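 further: 0% = DMSO wells and -100% = cell-free medium wells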
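Cytotoxicity counter-line: IDH1KD HT-1080, 48 h, CellTiter-Glo. Curves classed by r2, magnitude and activity.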
TDP1 cell noCPT: qHTS for Inhibitors of human tyrosyl-DNA phosphodiesterase 1 (TDP1): qHTS in cells in absence of CPT; DT40 Tdp1-/- hTDP1 cells, no CPT, ATP luminescence, 48 h; actives 15% (n = 420,000); Potency, µM (top dose mostly 46.2 µM), for the others: at the top dose activity change, negative = growth inhibition, usual class: inhibitors; AID 686978, 2013; further: nearly all actives have a fitted effect of over 55% in size
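Seeded 400 DT40-hTDP1 cells/well (vehicle DMSO, no 20 nM CPT); pinned compounds; ≥48 hr at 37 °C; CellTiter-Glo luminescence as viability measure.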
Numbers without * were called inactive; i = inactive; ? = inconclusive; · = no result shown; [ ] = dose if it differs, or a comment. The call rests on the fitted dose curve; in most records, active means well fitted curve in the direction sought with a large enough effect; inconclusive means small, poorly fitted or top-dose-only effect, or another doubt; inactive means no such curve, though single readings can be large; an effect the other way counts as inactive or inconclusive. Unless noted, on the % scale 0 is the no-effect control and ±100 the full control effect; potency means the concentration at half of the fitted maximal effect.

SMILES | KB-3-1 cytotox | HT1080NT lethal | KB-V1 cytotox | TDP1 cell CPT | HT1080 IDH1KD tx | TDP1 cell noCPT
O[C@H]1[C@H]2[C@H](O)CCCN2C[C@H]1O | · | · | · | 8.0% | · | -15.9%
CCOc1cc(CNCCc2ccccc2F)ccc1OC | i | -2.0% | i | ? | 0.0% | ?
Nc1c(C(=O)NCc2ccco2)c2nc3ccccc3nc2n1Cc1ccccc1 | i | -28.6% | i | 16.4µM* | -30.0% | 25.9µM*
Cc1ccc2c(c1)C1CN(C)CCC1N2C(=O)c1ccco1 (stereo unspecified) | i | 0.0% | ? | -17.5% | ? | -8.3%
N#CC1=C(N)Oc2c(c(=O)oc3ccccc23)C1c1ccncc1 (stereo unspecified) | i | -2.2% | i | 1.8% | -1.8% | -1.1%
CCCOc1ccccc1C1SCC(=O)Nc2c1c(=O)[nH]n2C(C)CCC (stereo unspecified) | i | -1.8% | i | -1.4% | 8.7% | -27.2%
COc1ccc(C2C(C#N)=C(N)Oc3n[nH]c(C)c32)cc1Cn1cc([N+](=O)[O-])cn1 (stereo unspecified) | i | 1.9% | i | ? | 17.6% | ?
Cc1ccc(S(=O)(=O)N2CN3CCN(C3)C2)cc1 | i | -5.5% | i | 16.4µM* | -9.1% | ?
O=C1NC(=O)C2(Cc3c(nc4ccccn4c3=O)N3CCCCCC32)C(=O)N1Cc1ccccc1 (stereo unspecified) | i | -3.3% | ? | 20.6µM* | -3.2% | 23.1µM*
CCN(CC)C(=O)c1ccc(NC(=O)c2cccc(S(=O)(=O)N3CCN(C)CC3)c2)cc1 | · | -9.0% | · | -19.6% | -4.5% | -22.9%
CC(=O)c1ccc(Oc2ccc(C(=O)c3ccc(C)c(C)c3)cc2[N+](=O)[O-])cc1 | ? | 9.2% | ? | 8.2µM* | 4.3% | 2.31µM*
O=C(O)c1[nH]n(-c2ccc(S(=O)(=O)O)cc2)c(=O)c1N=Nc1ccc(S(=O)(=O)O)cc1 | i | · | i | ? | · | ?
CCOC(=O)C1=C(NC(=S)NC(=O)c2ccccc2)c2ccccc2CC12CCCC2 | ? | ? | ? | 16.4µM* | ? | 18.4µM*
Cc1cc(C(=O)Cn2nnc(-c3ccc(Cl)cc3)n2)c(C)n1-c1ccccc1 | i | -18.1% | i | -18.2% | -14.4% | ?
C=C(CO)CC1CC(O)[C@]2(C)OC3CC4OC5C[C@]6(C)O[C@]7(C)CCC8OC9C[C@]%10(C)OC%11C(C)=CC(=O)OC%11CC%10OC9C[C@@H](C)C8OC7CC6O[C@]5(C)C/C=C\C4OC3CC2O1 (stereo partly specified) | ? | 8.3% | ? | 23.1µM* | 7.6% | 16.4µM*
Cc1nc2nc(SCC(=O)N3CCC4(CC3)OCCO4)nn2c(C)c1Cc1ccccc1 | ? | 4.4% | 25.9µM* | 0.5% | 1.9% | -19.6%
Cc1ccccc1-n1c(/C=C/c2ccccc2F)nc2ccccc2c1=O | · | · | · | 20.6µM* | · | 8.2µM*
CC(C)COC(=O)n1c(=O)oc2cc(S(=O)(=O)N3CCCCC3)ccc21 | ? | ? | i | ? | ? | ?
O=[N+]([O-])c1ccccc1-c1cc(-c2ccccc2)cc(-c2ccccc2)[n+]1Cc1ccccc1Cl | 9.2µM* | 7.31µM* | i | 0.651µM* | 10.3µM* | 0.731µM*
COc1ccc([N+](=O)[O-])cc1N=Cc1c(O)n(CCc2ccccc2)c(=O)n(C(C)C)c1=O | ? | 17.9% | ? | ? | -7.7% | 16.4µM*
COc1cc2c(cc1OC)C13CCN4CC5=CCOC(CC(=O)O)C(C5CC41)C3N2 (stereo unspecified) | i | -1.1% | i | -28.1% | -5.4% | -18.1%
Cc1nc2ccccc2c(=O)n1-c1ccc(Cl)c(Cl)c1 | i | -12.4% | i | ? | -12.3% | ?
Cc1ccc(S(=O)(=O)N2CC3CC(C2)c2cccc(=O)n2C3)cc1 (stereo unspecified) | i | 5.0% | i | -13.1% | 1.7% | -12.6%
CCN(c1ccccc1)S(=O)(=O)c1ccc(C(=O)NC2CCCCC2)cc1 | i | 2.3% | i | ? | -3.3% | 16.4µM*
Cc1ccc(CN2C3CCCC2CC(NC(=O)c2ccc(F)cc2)C3)cc1 (stereo unspecified) | i | -10.1% | ? | -9.3% | -0.9% | ?
SMILES | KB-3-1 cytotox | HT1080NT lethal | KB-V1 cytotox | TDP1 cell CPT | HT1080 IDH1KD tx | TDP1 cell noCPT
CC1C(c2ccccc2)OC(=O)N1C (stereo unspecified) | i | -2.8% | i | -10.5% | 17.2% | -2.2%
O=C1NC(=O)N(Cc2ccc(F)cc2)C(=O)/C1=C\c1ccc([N+](=O)[O-])s1 | i | -20.9% | i | 13µM* | -0.9% | 8.2µM*
Cn1c(=O)oc2cc(S(=O)(=O)N3CCC(C(=O)N4CC=C(c5ccccc5)CC4)CC3)ccc21 | ? | 0.0% | i | 23.1µM* | 2.5% | 11.6µM*
Cc1cccc(N=C2c3cc([N+](=O)[O-])ccc3-c3c2cc([N+](=O)[O-])cc3[N+](=O)[O-])c1 | 14.6µM* | -2.7% | ? | 8.2µM* | -12.6% | 18.4µM*
CCCC(=O)NC(Oc1ccc(Cl)cc1Cl)C(Cl)(Cl)Cl (stereo unspecified) | i | 2.7% | i | -4.2% | 1.0% | -16.2%
CCCCNC(C)Cc1ccccc1 (stereo unspecified) | i | 17.2% | i | -1.7% | -4.5% | -3.7%
O=S(=O)(c1ccc(F)cc1)N1CCCCC1c1cccnc1 (stereo unspecified) | i | 1.5% | i | ? | 7.7% | -28.5%
CC1(C)C(=O)CC[C@@]2(C)C1=CCC1C2CC[C@]2(C)C(=O)CCC12 (stereo partly specified) | i | 8.2% | i | 16.4µM* | 13.5% | ?
C[C@]12C[C@H]3S[C@H]3C[C@@H]1CC[C@@H]1[C@@H]2CC[C@]2(C)[C@@H](O)CC[C@@H]12 | · | · | · | -27.0%[21.1 µM] | · | -29.4%[21.1 µM]
Cc1noc(C)c1CSCC(=O)Nc1ccc(C#N)c(Cl)c1 | i | -5.5% | i | ? | 0.0% | ?
C/C(N)=C(/C#N)C(=O)CSc1nc2cc(Cl)ccc2c(=O)n1-c1ccc(C)cc1 | i | -10.7% | i | -6.5% | -10.0% | ?
O=c1[nH]cc(F)c(=O)[nH]1 | i | ? | i | 18.4µM* | ? | 16.4µM*
OC(CN1CCOCC1)c1csc2ccccc12 (stereo unspecified) | i | 0.5% | i | 26.2% | 11.5% | 2.5%
CCCCC1(CCCC)C(=O)NC(=Nc2cccc(C)c2)NC1=O | ? | ? | ? | 16.4µM* | 18.4µM* | 18.4µM*
C=CCN1CC[C@]23c4c5ccc(O)c4O[C@H]2[C@@H](O)C=C[C@H]3[C@H]1C5 | · | · | · | 6.8% | · | ?
CCC1(OC(=O)CN)C(=O)OCc2c1cc1n(c2=O)Cc2cc3ccccc3nc2-1 (stereo unspecified) | ? | 1.03µM* | ? | 0.164µM* | 0.731µM* | 0.0651µM*

From PubChem
